POLB inh: qHTS Assay for Inhibitors of DNA Polymerase Beta; Potency, µM (doses to about 114 µM), for inactives: top-dose activity change, negative = inhibition, hits mostly inhibitors; 1.3% of 340,000 active; AID 485314, 2010; Pol beta primer extension/strand displacement, fluorescence kinetic; note: potency is the fitted concentration of half-maximal effect; % is set by controls: 0 for no effect and ±100 for the full control effect
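Curves were derived by four-parameter Hill fits of normalized qHTS data. The kinetic fluorescent primer-extension read was taken at 0 and 10 min after 50 nM substrate, following a 15 min room-temperature preincubation of 10 nM enzyme with compounds.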
Pol eta inh-1: qHTS for Inhibitors of Polymerase Eta; DNA polymerase eta (Homo sapiens), Q9Y253; recombinant Pol eta, fluorescent DNA replication assay; Potency, µM (series often up to 114 µM), for inactives: top-dose activity change, negative = inhibition, actives largely listed as inhibitors; 1.2% of 390,000 active; AID 588591, 2011; note: potency is the fitted concentration of half-maximal effect; % is set by controls: 0 for no effect and ±100 for the full control effect
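Fluorescent replication assay: 50 nM final substrate added after a 15 min room-temperature compound preincubation with 10 nM enzyme. Signal taken at 0 min and again at 10 min.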
L3MBTL1 inh: qHTS Assay for the Inhibitors of L3MBTL1 | AlphaScreen L3MBTL1–H3K9me1 peptide binding | Potency, µM (top dose mostly 57.1 µM), inactives show top-dose activity, negative = inhibition, actives largely listed as inhibitors | 0.66% of 230,000 active | AID 485360, 2010; note: potency is the fitted concentration of half-maximal effect; % is set by controls: 0 for no effect and ±100 for the full control effect; nearly all actives have a fitted effect of over 60% in size
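AlphaScreen assay: L3MBTL1 (50 nM final) was preincubated 30 min at room temperature with biotinylated H3(1-15)K9me1 peptide (75 nM final), then 30 min with library compounds; streptavidin donor and nickel chelate acceptor beads (10 ug/mL final) added, 30 min dark.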
Pol kappa inh-1: qHTS for Inhibitors of Polymerase Kappa. DNA polymerase kappa (Homo sapiens), Q9UBT6. purified Pol kappa, fluorescent DNA synthesis assay, 10 min. 0.53% of 400,000 active. AID 588579, 2011. Potency, µM (series often up to 107 µM), for inactives: at the highest dose activity, negative = inhibition, most hits filed as inhibitors; note: potency is the fitted concentration of half-maximal effect; % is set by controls: 0 for no effect and ±100 for the full control effect
Target sequence (Q9UBT6 whole entry, looked up): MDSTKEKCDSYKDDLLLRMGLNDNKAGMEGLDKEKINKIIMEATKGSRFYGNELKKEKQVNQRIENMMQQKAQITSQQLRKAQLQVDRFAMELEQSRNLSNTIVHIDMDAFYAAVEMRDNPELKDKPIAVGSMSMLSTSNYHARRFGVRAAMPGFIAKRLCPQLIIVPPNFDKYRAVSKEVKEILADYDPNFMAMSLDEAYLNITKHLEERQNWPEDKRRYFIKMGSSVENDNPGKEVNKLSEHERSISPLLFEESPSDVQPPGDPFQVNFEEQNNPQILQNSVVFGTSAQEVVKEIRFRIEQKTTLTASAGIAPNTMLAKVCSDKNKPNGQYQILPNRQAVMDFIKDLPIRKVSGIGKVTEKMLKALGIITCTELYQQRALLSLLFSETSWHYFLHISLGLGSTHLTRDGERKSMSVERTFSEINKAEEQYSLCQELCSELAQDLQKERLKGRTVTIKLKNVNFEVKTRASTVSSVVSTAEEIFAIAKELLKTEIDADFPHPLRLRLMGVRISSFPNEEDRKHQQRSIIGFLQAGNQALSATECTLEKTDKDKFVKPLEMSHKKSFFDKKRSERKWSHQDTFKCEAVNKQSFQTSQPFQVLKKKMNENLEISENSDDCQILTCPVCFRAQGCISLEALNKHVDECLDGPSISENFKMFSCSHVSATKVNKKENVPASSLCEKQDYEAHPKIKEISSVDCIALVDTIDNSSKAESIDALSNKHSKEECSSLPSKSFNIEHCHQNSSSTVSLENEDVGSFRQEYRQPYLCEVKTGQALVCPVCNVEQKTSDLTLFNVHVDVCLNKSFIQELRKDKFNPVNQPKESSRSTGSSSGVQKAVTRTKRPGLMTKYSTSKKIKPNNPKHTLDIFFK
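Pol kappa 10 nM + cpd, 15 min RT; start w/ substrate 50 nM final; fluorescence kinetic read, 0 and 10 min. Neg ctrl: buffer, no enzyme.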
WRN inhibitor: qHTS for Inhibitors of WRN Helicase; Bifunctional 3'-5' exonuclease/ATP-dependent helicase WRN (Homo sapiens), Q14191; WRN helicase unwinding, fluorescent forked duplex, kinetic; Potency, µM (doses to about 114 µM), inactives show at the top dose activity change, negative = inhibition, actives largely listed as inhibitors; 0.46% of 360,000 active; note: potency is the fitted concentration of half-maximal effect; % is set by controls: 0 for no effect and ±100 for the full control effect; nearly all actives have a fitted effect of over 55% in size
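WRN at 20 nM final was preincubated with compound for 15 min at room temperature; reaction started with 100 nM forked duplex oligonucleotide carrying fluorophore and quencher plus 2 mM ATP (final). Unwinding followed kinetically by red fluorescence (ex 525/em 598 nm).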
Pol iota inh: qHTS for Inhibitors of Polymerase Iota | Pol iota fluorescent replication assay, 10 min | 1% of 390,000 active | Potency, µM (top dose mostly 115 µM), inactives show top-dose activity, negative = inhibition, usual class: inhibitors | DNA polymerase iota (Homo sapiens), Q9UNA4; note: potency is the fitted concentration of half-maximal effect
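Fluorescent replication assay read twice, at 0 min and 10 min after adding 50 nM (final) substrate. Enzyme (10 nM) and compounds were first incubated 15 min at room temperature; enzyme-free buffer wells were negative controls.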
GALK inh confirm: Confirmation Assay for Inhibitors of Human Galactokinase (GALK); shares compounds with Pol eta inh-1; purified GALK, Kinase-Glo ATP depletion luminescence; Potency, µM (highest dose often 115 µM), for the others: top-dose activity, negative = inhibition, actives largely listed as inhibitors; 70% of 150 active
Redox cycling: Confirmatory Assay for Inhibitors of Human Galactokinase (GALK): Phenol-HRP redox assay counterscreen; 40% of 150 active; Potency, µM (highest dose often 115 µM), inactives show at the highest dose activity change, negative = H2O2 signal, usual class: inhibitors; shares compounds with Pol eta inh-1; Phenol red-HRP H2O2 redox cycling, absorbance 600 nm
HEK293 tox: Secondary Assay for Inhibitors of Human Galactokinase (GALK): HEK-293 Cell Viability Assay; shares compounds with Pol eta inh-1; HEK-293 viability, ATP luminescence (CellTiter-Glo), 24/48 h; Potency, µM (titrated, usually from 46.1 µM), inactives show at the top dose activity change, negative = cytotoxicity, hits mostly inhibitors; 10% of 170 active; note: potency is the fitted concentration of half-maximal effect; % is set by controls: 0 for no effect and ±100 for the full control effect
Pol kappa inh-2: qHTS for Inhibitors of Polymerase Kappa: Confirmatory Assay for Cherry-picked Compounds; shares compounds with Pol eta inh-1; purified Pol-kappa, fluorescent strand-displacement substrate; Potency, µM, usual class: inhibitors; 76% of 920 active; AID 720501, 2013; note: potency is the fitted concentration of half-maximal effect
Pol eta inh-2: qHTS for Inhibitors of Polymerase Eta: Confirmatory Assay for Cherry-picked Compounds; shares compounds with Pol eta inh-1; Pol eta primer extension, TAMRA/BHQ fluorescence, 10 min; Potency, µM, actives largely listed as inhibitors; 64% of 2,600 active; AID 720502, 2013; note: potency is the fitted concentration of half-maximal effect
* marks the source's active call; other numbers are inactive results; ? = inconclusive; · = no result given; [ ] = remark or other dose. The list is not random: actives were taken first. Their share in the collection is about 2.5%. Calls come from the whole dose curve; as a rule, active = well fitted curve in the direction sought with a large enough effect; inconclusive = small, poorly fitted or top-dose-only effect, or another doubt; inactive = no such curve, though single readings can be large; an effect the other way counts as inactive or inconclusive.

SMILES | POLB inh | Pol eta inh-1 | L3MBTL1 inh | Pol kappa inh-1 | WRN inhibitor | Pol iota inh | Pol eta inh-2 | others
COc1ccc(OC)c(CCNC(=O)c2ccc3c(=O)[nH]c4c(C(=O)NC(C)C)sc(=S)n4c3c2)c1 | 8.3% | 15.8µM* | · | -16.4% | -20.6%[11.6 µM] | -12.6% | 42.6*
O=C(NCCc1ccccc1)c1ccc2c(=O)[nH]c3c(C(=O)NCC4CCCO4)sc(=S)n3c2c1 (stereo not given) | 13.8% | -7.1% | · | ? | -21.3% | ? | · | GALK inh confirm=37.5µM*;Redox cycling=-0.6%;HEK293 tox=9.3%
Cc1ccc(C(=O)O/N=C(\N)c2ccccn2)cc1C | 25.2% | 6.1% | -0.7% | -0.5% | -8.9% | 93.4% | ·
O=C(O)c1ccc(CSc2nc3ccc(N4C(=O)C5C6C=CC(C6)C5C4=O)cc3s2)cc1 (stereo not given) | 1.6% | 28.2µM* | -10.2% | -11.8% | 4.3%[11.6 µM] | ? | ?
COc1ccc(-c2cc(=O)oc3cc(OC(C)C(=O)O)ccc23)cc1 (stereo not given) | 20.0% | 1.0% | 4.2% | 2.5% | -15.8% | -7.0% | ·
Cc1cc(N)c2cc(NC(=O)/C=C/c3ccccc3Cl)ccc2n1 | 50.1µM* | ? | -23.7% | -24.8% | 21.5%[11.6 µM] | 47.8% | 67.5*
COc1ccc2cc(C(N)=O)c(=Nc3ccc(C)cc3)oc2c1 | 18.1% | -3.5% | -13.7% | -11.3% | 1.2% | 45.3% | · | GALK inh confirm=-15.0%;Redox cycling=-4.3%;HEK293 tox=?
CC(C)CSC1=NSC2=NC(=O)/C(=C\c3coc4ccccc4c3=O)C(=N)N12 | 44.7µM* | 17.8µM* | · | -29.5% | ? | ? | 75.7*
CC(O)(c1ccccc1)c1nc(-c2cc3ccccc3o2)cs1 (stereo not given) | · | · | · | · | -9.5% | · | ·
CC(C)CN(C(=O)COC(=O)c1ccc([N+](=O)[O-])s1)c1c(N)n(Cc2ccccc2)c(=O)[nH]c1=O | · | 3.7% | 3.4% | -7.5% | 3.0% | -21.6% | ·
N=C1/C(=C\c2ccc(OC(=O)c3ccc(F)cc3)cc2)C(=O)N=C2SC(N3CCCC3)=NN12 | -0.6% | 56.2µM* | ? | -26.5% | -10.2%[11.6 µM] | -11.8% | · | Pol kappa inh-2=67*
Cc1ccc(C)c(S(=O)(=O)/N=C2\C=C(NS(=O)(=O)c3ccccc3)C(=O)c3ccccc32)c1 | -7.1% | ? | · | -3.3% | -15.8%[11.6 µM] | ? | ?
CCCN(CCC)S(=O)(=O)c1ccc(NC(=O)Cc2cccs2)cc1 | ? | ? | · | -35.9% | -20.0%[57.1 µM] | ? | 75.7*
O=C(c1ccco1)N1CCN(C(=O)C2CC(=O)N(c3ccccc3)C2)CC1 (stereo not given) | -17.4% | 2.2% | · | -8.0% | -22.7% | 29.7% | ·
COC(=O)C1=C(C)OC(N)=C(C#N)C1C1CCCCC1 (stereo not given) | 29.1% | -5.0% | 2.7% | -7.9% | -15.3% | 25.9% | ·
CC1(C)C(=O)Nc2ccccc2N1C(=O)COC(=O)CCSc1ccccc1 | -24.0% | -6.4% | · | -17.2% | -5.8% | -6.2% | ·
N=C1/C(=C\c2coc3ccccc3c2=O)C(=O)N=C2SC(c3ccncc3)=NN12 | ? | 2.82µM* | · | 7.94µM* | 22.4µM* | ? | · | GALK inh confirm=21.1µM*;Redox cycling=5.1%;HEK293 tox=-5.4%
O=C1Nc2ccccc2SC(c2ccccc2)C1O (stereo not given) | 22.4µM* | 2.82µM* | · | 79.4µM* | ? | ? | ?
Cc1cc(S(=O)(=O)Nc2ccc(O)c(Sc3nc4ccccc4s3)c2)ccc1Cl | 5.3% | -10.8% | · | -8.1% | · | -5.6% | ·
Cc1cccc(N2CC34C=CC(O3)C(C(=O)O)C4C2=O)c1 (stereo not given) | 0.6% | 6.3% | 3.9% | -9.8% | -1.5% | -5.6% | ·
COc1ccccc1-n1c(C)cc(/C=C2\C(=N)N3N=C(CC(=O)N4CCOCC4)SC3=NC2=O)c1C | 21.6% | -1.7% | · | 0.1% | -2.4% | 14.0% | ·
O=C(/C=C1\SC(=O)NC1=O)Nc1ccc(C(=O)O)cc1 | 7.3% | -15.9% | · | -21.0% | -2.0% | ? | ·
CCc1ccc(NS(=O)(=O)c2ccc3[nH]cc(C(=O)N4CCCCC4)c(=O)c3c2)cc1 | ? | ? | ? | -42.0% | 1.6%[11.6 µM] | ? | ?
O=S(=O)(Nc1ccc(O)c(Sc2nc3ccccc3s2)c1)c1cc(Cl)ccc1Cl | ? | 79.4µM* | · | ? | · | ? | ?
COc1cc(O)cc2cc3c(c(O)c12)C(=O)CC(C)(O)O3 (stereo not given) | 50.1µM* | 44.7µM* | · | ? | -7.0%[11.6 µM] | ? | ?
CC1=C(C(=O)Nc2ccccc2)C(c2ccc(C)o2)n2c(s/c(=C/c3ccccc3)c2=O)=N1 (stereo not given) | 6.3% | -14.4% | · | 2.4% | -13.1% | -1.9% | ·
CC12CCC(C(=O)C1)C1(C)CCCC(=O)C21 (stereo not given) | · | -15.4% | · | -9.8% | 1.1% | -3.3% | ·
CC(=O)c1cccc(NC(=O)CCc2c(C)nc3c(-c4ccc(F)cc4)c(C)nn3c2C)c1 | 36.0% | -7.5% | · | -13.4% | · | -3.7% | ·
O=C1c2cc(O)cc(O)c2C(=O)c2c1cc(O)c([C@@H](CO)CCO)c2O | · | 44.7µM* | · | 79.4µM* | -13.2%[11.6 µM] | ? | ?
Cc1nc2ccc(-c3nc4ccc(N)cc4[nH]3)cc2[nH]1 | 12.6µM* | ? | 0.8% | 50.1µM* | ? | 17.8µM* | · | Pol kappa inh-2=?

Screening data: PubChem BioAssay, National Center for Advancing Translational Sciences (NCATS)
